Screening data (PubChem)
The list is not random: actives were taken first. Their share in the collection is about 1.6%.
eIF4H inh: inhibitors of RNA binding by human eIF4H; inhibition, % at 35 µM; 290,000 tested, 0.94% active; eIF4H fluorescence polarization binding assay; Q15056;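 further: calls also rest on retests at 20 µM and on dose response follow-up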
eIF4E-4G inh: inhibitors of eIF4E and eIF4G interaction in translation initiation | 220,000 tested, 0.37% active | inhibition, % at 21.7 µM | AID 782 | TR-FRET eIF4E-eIF4GI(517-606) binding, 2 h;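 active means inhibition above about 30%, limit read from the data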;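 further: 0% = full FRET control wells and 100% = background wells lacking eIF4GI fragment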
PABP1 MLLE inh: inhibitors of microRNA-mediated deadenylation, human PABP1 MLLE binding | P11940 | GST-MLLE / FITC-PAM2 fluorescence polarization | inhibition, % at 20 µM | 360,000 tested, 0.36% active | AID 588489; in the data active means inhibition above about 35%, passing the limit was not always enough;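 further: plate controls were DMSO wells with GST-MLLE for no effect and wells lacking GST-MLLE protein for full effect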
PABP FP inh: PABP-poly(A) binding inhibition | PABP-poly(A) RNA binding, fluorescence polarization | calls only at 35 µM | 290,000 tested, 1% active | AID 2014;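 further: calls also rest on retests at 20 µM and on dose response follow-up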
PERK inh: blocks human PERK kinase. 220,000 tested, 0.17% active. AID 1416. inhibition, % at 5.6 µM. CHO PERK-DD fusion, SEAP luminescence translation reporter;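 active means inhibition above the mean inhibition of all tested compounds plus 3 SD, set separately per screening campaign, cut at about 2.9% in these data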;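 further: PERK kinase domain activated by AP20187 dimerizer at 100 nM; 0% = DMSO with dimerizer and 100% = rapamycin at 8.4 µM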
* = called active by the depositor; i = inactive; ? = inconclusive; nt = no result given; + = active, no number. Unless noted, how the calls were made is not given here.

SMILES	eIF4H inh	eIF4E-4G inh	PABP1 MLLE inh	PABP FP inh	PERK inh
Cc1cccnc1C1=NOC(Cc2ccccc2)C(=O)N1Cc1ccccc1F (centres undefined)	nt	nt	-0.1	nt	nt
O=C1C(Cl)=C(Nc2ccccc2)C(=O)c2ccccc21	11.2	6.0	-1.3	i	1.0
COc1ccccc1-c1ccc2c(c1)O[C@@H](CN(C)C(=O)c1ccncc1)[C@H](C)CN([C@@H](C)CO)S2(=O)=O	nt	nt	-5.2	nt	nt
CS(=O)(=O)N(CC(=O)NCc1ccncc1)c1ccc(F)c(Cl)c1	8.7	-2.7	8.6	i	1.8
O=[N+]([O-])c1ccc(C2Nc3cccc4cccc(c34)N2)cc1	97.3*	6.0	6.4	+	0.3
COc1ccc(/C=C/C(=O)Nc2ccccc2C(F)(F)F)cc1	-7.4	20.4	-12.7	i	0.8
CCN(CC(=O)Nc1ccc(OC)cc1)C(=O)c1ccc2c(c1)NC(=O)CS2	nt	nt	-60.9	nt	nt
CCN1CCN(C(=O)CCCn2c(C)c3cnn(-c4ccccc4)c(=O)c3c2C)CC1	-11.3	-3.9	2.4	i	0.7
O=C(Nc1cccc(Cl)c1)Nc1sccc1-c1nc2ccccc2s1	78.6	1.4	-100.2	+	-0.5
CCNc1nc(NC(C)C)nc(Oc2ccc(=O)n(C)n2)n1	2.3	64.9*	-8.9	i	1.4
COc1ccc(NC(=O)CSc2ccc([N+](=O)[O-])cc2)cc1S(=O)(=O)N1CCOCC1	nt	nt	40.6*	nt	nt
O=C(O)C1Nc2c(cccc2C(F)(F)F)C2C=CCC12 (centres undefined)	80.1*	nt	nt	+	nt
Cc1cccc(N2CCN(C(=O)c3ccc(Cl)c(NC4=NC5CS(=O)(=O)CC5S4)c3)CC2C)c1 (centres undefined)	-11.3	nt	-120.6	i	nt
CC(Sc1nnc(C2CC2)n1C1CC1)C(=O)c1ccc(Br)cc1 (centres undefined)	nt	nt	6.0	nt	nt
O=C(O)c1nn(CC(=O)N2CCC(Cc3ccccc3)CC2)c(=O)c2ccccc12	-5.7	nt	7.2	i	nt
CC(OC(=O)c1ccc2c(=O)n3c(nc2c1)CCC3)C(N)=O (centres undefined)	4.5*	10.4	-12.8	+	-0.3
CCC(=NN=C(CC)c1ccccc1O)c1ccccc1O	nt	nt	0.4	nt	nt
Cc1ccc(NCC(=O)c2ccccc2)cc1Cl	-7.2	0.0	14.9	i	0.4
Cc1cc(NS(=O)(=O)c2ccc(NC(=S)NC(=O)c3ccc(Br)cc3)cc2)no1	-8.8	3.5	42.0*	i	0.1
c1ccc(Cn2c[n+](Cc3ccccc3)c3ccccc32)cc1	0.3	nt	8.5	i	nt
O=C(Nc1ccc(NC(=O)c2cccc([N+](=O)[O-])c2)cc1)c1cccc([N+](=O)[O-])c1	-9.9	nt	-1.8	i	nt
O=C1C(Cl)=C(NCCc2ccccc2)C(=O)c2ccccc21	nt	nt	40.4*	nt	nt
COCCN(C(=O)COC(=O)C(c1ccccc1)c1ccccc1)c1c(N)n(Cc2ccccc2)c(=O)[nH]c1=O	nt	nt	-6.0	nt	nt
Cc1csc(=O)n1CCC(=O)OCC(=O)NNC(=O)c1ccc(Cl)cc1	nt	nt	45.0*	nt	nt
COc1ccccc1N=c1oc2c(OC)cccc2cc1C(=O)NCc1ccco1	14.8	-7.0	-11.3	i	-0.1
SMILES	eIF4H inh	eIF4E-4G inh	PABP1 MLLE inh	PABP FP inh	PERK inh
CCN(CCCNC(=O)C1CCN(S(=O)(=O)CC)CC1)c1cccc(C)c1	90.2*	-0.7	16.5	+	-0.1
Cc1cc(C)c(-c2csc(NC(=O)C3=NN(c4ccccc4)C(=O)CC3)n2)c(C)c1	-6.3	-5.1	-16.8	i	0.3
Fc1c(F)c(F)c(N=Cc2ccc3ncccc3c2)c(F)c1F	0.6*	-1.6	3.3	+	1.0
O=C(O)CN1C(=O)C2C3CC(C2C1=O)C1C(c2ccc(F)cc2)c2sc(=O)[nH]c2SC31 (centres undefined)	7.5	-0.1	39.0*	i	0.4
CCN(CC)c1ncnc2c1[nH]c1ccccc12	71.5*	2.9	-13.4	+	-0.6
CC(C)(CNCc1ccccc1)NS(=O)(=O)c1ccc(Cl)cc1	nt	nt	-11.5	nt	nt
CCCNC(=O)C1(C)CCCN(Cc2cc(-c3ccccc3)n(C)n2)C1 (centres undefined)	nt	nt	4.7	nt	nt
N#CC1=C2SCN(c3ccc(F)cc3)CN2C(=O)CC1c1cccc(F)c1 (centres undefined)	43.1*	2.8	-37.2	i	0.8
CC(C)c1cc(NCC2CCCO2)n2c(nc3ccccc32)c1C#N (centres undefined)	1.0	0.0	6.0	i	-2.4
N#CC(C#N)=Cc1cccn1-c1ccc(S(N)(=O)=O)cc1	0.5*	0.7	9.0	+	-0.8
CN1C[C@H](C(=O)N[C@]2(C)O[C@@]3(O)[C@@H]4CCCN4C(=O)[C@H](Cc4ccccc4)N3C2=O)CC2c3cccc4[nH]cc(c34)C[C@H]21 (some centres undefined)	nt	nt	-3.8	nt	nt
CCCCNC(=O)c1ccc2nc(-c3ccco3)c(-c3ccco3)nc2c1	93.9*	7.9	19.6	+	0.8
COC(=O)C1=C(C)N(Cc2ccccc2)C(=NCc2ccc(OC)cc2)N[C@H]1c1ccccc1	nt	nt	-117.4	nt	nt
Cc1cc(=O)oc2c(CN3CCC(C)CC3)c(O)c(Cl)cc12	?	-4.9	51.2*	?	-0.7
CC1CCCCN1c1nnc(NC(=O)c2cc(-c3ccc(Br)cc3)on2)s1 (centres undefined)	87.0*	1.1	-6.5	+	0.4
NC(=O)c1c(/N=C/c2cccs2)sc2c1CCCC2	-2.4	1.3	2.2	i	0.9
CCC1Oc2ccccc2N(CC(=O)N2CC(C)CC(C)C2)C1=O (centres undefined)	nt	nt	-2.2	nt	nt
COC(=O)c1sc(=S)n(-c2cc(F)ccc2F)c1N	-9.8	-4.5	39.5*	i	-0.3
Cc1ccccc1/C=C\c1nc2ccccc2c(=O)n1Cc1ccccc1	13.3	-0.9	-9.2	i	-0.9
COc1ccccc1NS(=O)(=O)c1cc(NC(=O)CCc2nc3ccccc3c(=O)[nH]2)ccc1C	nt	nt	3.5	nt	nt
N#CC1=C(N)SC(N)=C(C#N)C1CCC1CCCCC1	121.5	-17.8	nt	+	-0.4
Cc1ccc(NC(=O)CC2SC(=O)N(c3ccccc3)C2=O)cc1 (centres undefined)	-0.5	2.2	44.5*	i	0.2
COc1cc(/C=C2\C(=N)N3N=C(S(C)(=O)=O)SC3=NC2=O)ccc1OCCOc1ccccc1C	88.4*	nt	-3.0	+	nt
CC1CCN(C(=O)CSc2nncn2-c2ccccn2)CC1	-8.1	-6.5	38.8*	i	1.1
CCOC(=O)CC(=O)CSc1nc(-c2cccnc2)cc(C)c1C#N	?	2.9	5.9	?	0.6
COc1ccccc1OCC(=O)NCCNC(=O)COc1ccccc1OC	-6.9	-19.7	39.9*	i	0.4
